# The panel holds about 83,000 compounds, 20% with a hit somewhere; the sample as a whole holds those more often.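 Values shown are percent growth following 48 h exposure of cells in 96-well plates to a single concentration of compound; below 10 was considered active.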 Values without a mark were called inactive. Calls of active or inactive are those of the source.
# Test system: HL-60(TB) leukemia
# Assay: NCI-60 one-dose screen, 48 h (100 = growth as untreated, 0 = no growth, -100 = all killed)
# Conditions: 10 µM unless noted
row,Compound,growth
1,NC1(C(=O)O)CSSC1,4.59% (active)
2,O=C1c2ccc3c4c(ccc(c24)C(=O)N1CCCNCc1ccccc1Cl)C(=O)N(CCCNCc1ccccc1Cl)C3=O,-55.9% (active)
3,O=S(=O)(c1ccc(NC(=S)NCc2cccnc2)cc1)N1CCCCC1,64.9%
4,C=C1C(=O)O[C@H]2[C@H]1CC/C(CNC(=O)/C=C/c1cccc(OC)c1)=C\CC[C@@]1(C)O[C@@H]21,-35.4% (active)
5,COC(=O)c1cc(-c2cc(OC)c(OC)c(OC)c2)[nH]c1N/N=C/c1c(Cl)cccc1Cl,134%
6,COc1ccc(S(=O)(=O)NCCCNc2cc(-c3c(-c4cccc(OC)c4)nc4sccn34)ccn2)cc1,32.7%
7,C=C1C(=O)O[C@H]2[C@H]1CC/C(CNC(=O)/C=C/c1ccc(Cl)cc1Cl)=C\CC[C@@]1(C)O[C@@H]21,-27.4% (active)
8,CCOc1cc2c(Cl)ncnc2c(OCC)c1OCC,-16.4% (active)
9,CCC(C)[C@H](NC(=O)Nc1cc(C(F)(F)F)cc(C(F)(F)F)c1)C(=O)N[C@@H](Cc1cn(C)cn1)C(=O)OC (stereo not given in full),-78.4% [100 µM] (active)
10,OCCNCCNc1c2ccccc2nc2ccccc12,86.2%
11,COc1ccc(C2=NN(c3nc(-c4ccc(OC)cc4)c(C#N)c(=O)n3C)C(=O)CC2)cc1,99.5%
12,CN(C)C(=O)SC1=C(c2c(Cl)cccc2Cl)C(=O)c2ccccc21,-35.7% (active)
13,O=c1[nH][n+](-c2ccc(Br)cc2)no1,20.2%
14,COC(=O)c1c2c(c(C)[n+]([O-])c1C)C(=O)C(NCCN1CCOCC1)=CC2=O,52.4%
15,CC(=O)O[C@H]1CC[C@]2(C)[C@H]3CC=C4[C@@H]5CC(C)(C)CC[C@]5(C(=O)N5CCN(CCC#N)CC5)CC[C@@]4(C)[C@]3(C)CC[C@H]2C1(C)C,12.9%
16,COc1cccc(OC)c1C(=O)N[C@@H]1C(=O)N2[C@@H]1SC(C)(C)[C@@H]2C(=O)O,94.3%
17,COc1cccc2c1C(=O)c1c(O)c3c(c(O)c1C2=O)C[C@@](O)(C(C)=O)C[C@@H]3OC1CC(N)C(O)C(C)O1 (stereo not given in full),-63.3% (active)
18,O=C1/C(=C/c2cccc(OCc3ccccc3)c2)Oc2cc(OCCN3CCCCC3)ccc21,67%

row,Compound,growth
1,COc1cc(C2=N/C(=C\c3cc4ccccc4nc3Oc3ccccc3)C(=O)N2C(=N)N)cc(OC)c1OC,77.2%
2,CN1CCN(CCC(=O)Nc2cccc(-n3cc(-c4ccncc4)c(-c4ccc(Cl)c(O)c4)n3)c2)CC1,5.71% (active)
3,CC(C)(C)c1cn2cccc(C(=O)N3CCN(CC(=O)Nc4ccc(Cl)cc4C(=O)c4ccccc4Cl)CC3)c2n1,-32.4% (active)
4,CCCCCCCCCCCCCCCCS(=O)(=O)Nc1cc(C(=O)NN)cc(C(=O)NN)c1,35.8%
5,O=S(=O)(NCC[C@@H]1C[C@H]1c1ccc2ccccc2c1)c1ccc(C(F)(F)F)cc1,96.5%
6,CC12CCC(/C(=C/NNc3ccc([N+](=O)[O-])cc3[N+](=O)[O-])C1=O)C2(C)C (stereo not given),110%
7,O=C(Nc1cccc2c(O)c(N=Nc3ccc(S(=O)(=O)Nc4nccs4)cc3)cc(N=Nc3ccc(S(=O)(=O)Nc4nccs4)cc3)c12)C(Cl)Cl,102%
8,CCCCCCCCCCCCCC[n+]1ccc(C(N)=O)cc1,-50.6% (active)
9,C=C1C(=O)O[C@H]2[C@H]1CC/C(COC(=O)C(=O)c1c[nH]c3ccc(Cl)cc13)=C\CC[C@@]1(C)O[C@@H]21,-44.6% (active)
10,CCCNC(=O)c1cn2ncnc(Nc3cc(C(=O)NC4CC4)ccc3C)c2c1C,129%
11,COc1ccc(-c2cn3c(ccc4ccccc43)n2)cc1,109%
12,COc1cccc(C(=O)OCCn2nc3c4c(cccc42)C(=O)c2ccccc2-3)c1O,0.071% (active)
13,Cc1ccc2nc(-c3c(CCCO)noc3N)[nH]c(=O)c2c1,89.8%
14,COc1cccc(-c2nn(-c3ccccc3)cc2-c2ccnc(NCCNC(=O)Nc3ccccc3)c2)c1,19.9%
15,N=C1C=C(N)C(=O)c2ccccc21,-32.8% (active)
16,O=S(=O)(NCCCNc1nccc(-c2c(-c3cccc(O)c3)nc3occn23)n1)c1ccc(Cl)cc1,56.1%
17,NC(=NCCCC1(c2ccccc2)CCCC1)Nc1ccc(Cl)cc1,77.2%

# — PubChem BioAssay (NCI)
